Results from PubChem BioAssay (NCI).
About 83,000 compounds went through this panel and 20% of them were active in at least one assay; those are over-represented in the sample as a whole.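 For each line, cells grew in 96-well plates with the test compound present at a single concentration for 48 hours.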 Active and inactive are the calls of the source. Rule for the calls: active = growth percent below 10; inactive = the rest.

Legend:
Assay in all cases: NCI-60 one-dose screen, 48 h (100 = growth as untreated, 0 = no growth, -100 = all killed)
Settings in all cases: 10 µM unless noted
NCI-H23 lung = tested on: NCI-H23 lung
NCI-H226 lung = tested on: NCI-H226 lung
NCI-H322M lung = tested on: NCI-H322M lung
HOP-62 NSCLC = tested on: HOP-62 NSCLC
NCI-H460 lung = tested on: NCI-H460 lung
HOP-92 NSCLC = tested on: HOP-92 NSCLC
NCI-H522 lung = tested on: NCI-H522 lung
A549/ATCC NSCLC = tested on: A549/ATCC NSCLC
786-0 renal = tested on: 786-0 renal
COLO 205 colon = tested on: COLO 205 colon
DU-145 prostate = tested on: DU-145 prostate
K-562 leukemia = tested on: K-562 leukemia
MALME-3M melanoma = tested on: MALME-3M melanoma
MDA-MB-231 breast = tested on: MDA-MB-231 breast
RXF 393 renal = tested on: RXF 393 renal
SF-268 CNS = tested on: SF-268 CNS
SF-295 CNS = tested on: SF-295 CNS
SF-539 CNS = tested on: SF-539 CNS
UACC-257 melanoma = tested on: UACC-257 melanoma
M14 melanoma = tested on: M14 melanoma

Measured: growth

Cc1ccccc1[C@H]1C(C(=O)c2ccc(Cl)cc2)C2(N[C@@H]1c1ccccc1)C(=O)Nc1ccccc12 (stereo not given in full)
inactive: NCI-H322M lung 16.6%
active: NCI-H23 lung -52% | NCI-H226 lung -55.2% | HOP-62 NSCLC -48.2% | NCI-H460 lung -45.5% | HOP-92 NSCLC -50.4% | NCI-H522 lung -48.1% | A549/ATCC NSCLC -21.7% | 786-0 renal -41.5% | COLO 205 colon -74.5% | DU-145 prostate -34.4% | K-562 leukemia -21% | MALME-3M melanoma -64.7% | MDA-MB-231 breast -60.4% | RXF 393 renal -66% | SF-268 CNS -12.5% | SF-295 CNS -19% | SF-539 CNS -69.5% | UACC-257 melanoma -16.4% | M14 melanoma -77.9%

CN(C)c1ccnc(CNCCSC2(c3ccccc3)c3ccccc3C=Cc3ccccc32)c1
active: NCI-H23 lung -30.6% | HOP-62 NSCLC 9.26% | NCI-H460 lung -87.4% | HOP-92 NSCLC -17.2% | NCI-H522 lung -73.6% | A549/ATCC NSCLC 0.815% | 786-0 renal -46.8% | COLO 205 colon -84.7% | DU-145 prostate -26.1% | K-562 leukemia -27.1% | MALME-3M melanoma -93.4% | MDA-MB-231 breast -49.5% | RXF 393 renal -36.6% | SF-268 CNS -30.7% | SF-295 CNS -70.5% | SF-539 CNS -96.5% | UACC-257 melanoma -66.3% | M14 melanoma -80.8%
inactive: NCI-H226 lung 16.7% | NCI-H322M lung 29.1%

CCCCSc1nc(NCCc2c[nH]c3ccccc23)c(C#N)c(-c2ccccc2)n1
inactive: NCI-H23 lung 15.8% | NCI-H226 lung 44.6% | NCI-H322M lung 83.8% | HOP-62 NSCLC 39.7% | NCI-H460 lung 14.5% | NCI-H522 lung 47.4% | A549/ATCC NSCLC 39.1% | 786-0 renal 10.6% | COLO 205 colon 24.8% | DU-145 prostate 54% | MALME-3M melanoma 86.9% | MDA-MB-231 breast 18.3% | SF-268 CNS 39.9% | SF-295 CNS 48.4% | SF-539 CNS 46.6% | UACC-257 melanoma 81.4% | M14 melanoma 60.1%
active: HOP-92 NSCLC -1.67% | K-562 leukemia 8.19% | RXF 393 renal -8.31%

C/C(=N\N=C1/C(=O)Nc2ccc(Cl)cc21)c1ccc2c(c1)Nc1ccccc1S2
active: NCI-H23 lung -28.2% | NCI-H460 lung -21.9% | HOP-92 NSCLC -10.5% | NCI-H522 lung -34% | A549/ATCC NSCLC -6.39% | 786-0 renal -70% | COLO 205 colon -41.7% | DU-145 prostate -56.3% | MALME-3M melanoma -19.6% | MDA-MB-231 breast -2.47% | RXF 393 renal -11.5% | SF-295 CNS -27.4% | SF-539 CNS 3.26% | M14 melanoma -20.8%
inactive: NCI-H226 lung 31.3% | NCI-H322M lung 28.3% | HOP-62 NSCLC 19.3% | K-562 leukemia 10% | SF-268 CNS 35.7% | UACC-257 melanoma 10.1%

NS(=O)(=O)c1ccc(NNC(=O)CCC(=O)c2ccccc2)cc1
inactive: NCI-H23 lung 105% | NCI-H226 lung 100% | NCI-H322M lung 109% | HOP-62 NSCLC 100% | NCI-H460 lung 107% | HOP-92 NSCLC 93.3% | NCI-H522 lung 89.1% | A549/ATCC NSCLC 103% | 786-0 renal 98.4% | COLO 205 colon 118% | DU-145 prostate 114% | K-562 leukemia 71.6% | MALME-3M melanoma 107% | MDA-MB-231 breast 99.3% | RXF 393 renal 119% | SF-268 CNS 95.8% | SF-295 CNS 99.4% | SF-539 CNS 103% | UACC-257 melanoma 103% | M14 melanoma 104%

CC(C)c1sc(NC(=O)c2cc(NC(=O)c3cc(NC(=O)c4cscn4)cn3C)cn2C)nc1C(=O)NCCCN(C)C
active: NCI-H23 lung -22.3% | NCI-H226 lung -54% | HOP-92 NSCLC -22.9% | NCI-H522 lung -74.8% | COLO 205 colon -63% | K-562 leukemia 8.89% | MALME-3M melanoma -51.7% | MDA-MB-231 breast -33.3% | RXF 393 renal -47.2% | SF-539 CNS -33.6% | UACC-257 melanoma 7.52%
inactive: NCI-H322M lung 19.9% | HOP-62 NSCLC 16.1% | NCI-H460 lung 89.9% | A549/ATCC NSCLC 105% | 786-0 renal 64.8% | DU-145 prostate 16.4% | SF-268 CNS 16.3% | SF-295 CNS 58.7% | M14 melanoma 45%

COc1ccc(N2N=C(c3ccc4c(c3)OCO4)CC2c2cccc(NC(=O)CCNS(=O)(=O)c3ccc(Cl)cc3)c2)cc1 (stereo not given)
active: NCI-H522 lung -80.7% | K-562 leukemia 9.67% | MDA-MB-231 breast -5.89% | RXF 393 renal 4.88%
inactive: NCI-H23 lung 32.6% | NCI-H226 lung 30.8% | NCI-H322M lung 51.8% | HOP-62 NSCLC 50.2% | NCI-H460 lung 22.3% | HOP-92 NSCLC 32% | A549/ATCC NSCLC 33.4% | 786-0 renal 43% | COLO 205 colon 29.2% | DU-145 prostate 39.7% | MALME-3M melanoma 18.7% | SF-268 CNS 32.8% | SF-295 CNS 10.7% | SF-539 CNS 38.2% | UACC-257 melanoma 49.2% | M14 melanoma 29.5%
